Compounds with a hit are over-represented: about 3.4% of the library has one in this group of screens.
RE007 growth inh – less growth of the S. pombe RE007 Vpr strain. S. pombe RE007 Vpr strain, BacTiter-Glo ATP luminescence, 24 h. Potency, µM (titrated, usually from 92.2 µM), for inactives: top-dose activity change, negative = less growth, actives largely listed as inhibitors. actives 0.21% (n = 360,000); active = well fitted falling curve with a large enough effect; inconclusive = small, poorly fitted or top-dose-only effect; inactive = no such curve, though single readings can be large or run the other way; note: nearly all actives have a fitted effect of over 50% in size
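Fission yeast RE007 carrying one integrated HIV-1 vpr copy, seeded at OD 0.01 in PMG+AL medium with 23 nL pinned compound. Grown 24 h at 30 degrees; viability read by BacTiter-Glo luminescence after 5 min.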
AmpC detergent – inhibitors of E. coli AmpC beta-lactamase with detergent; P00811; AmpC hydrolysis of nitrocefin, absorbance 480 nm, 0.01% Triton; Potency, µM (doses to about 114 µM), inactives show top-dose activity change, negative = inhibition, actives largely listed as inhibitors; actives 0.041% (n = 370,000);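 note: 0% = no-compound wells and -100% = no-enzyme wells; nearly all actives have a fitted effect of over 25% in size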
Target sequence (P00811 whole entry, looked up): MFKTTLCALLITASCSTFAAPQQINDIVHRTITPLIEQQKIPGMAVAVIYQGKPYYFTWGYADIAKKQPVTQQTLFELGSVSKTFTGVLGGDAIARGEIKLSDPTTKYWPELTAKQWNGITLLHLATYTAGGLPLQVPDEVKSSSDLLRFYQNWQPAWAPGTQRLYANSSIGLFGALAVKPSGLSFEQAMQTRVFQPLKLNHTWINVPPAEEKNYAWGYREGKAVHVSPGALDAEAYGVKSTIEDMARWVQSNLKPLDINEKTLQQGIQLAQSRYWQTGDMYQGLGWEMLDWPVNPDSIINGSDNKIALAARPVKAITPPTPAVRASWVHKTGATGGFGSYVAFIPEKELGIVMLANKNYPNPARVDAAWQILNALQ
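20 mM phosphate pH 7.0 + 0.01% (detergent screen) or 0.0001% Triton X-100; 5.3 nM AmpC reagent; cpd preinc 15 min RT; nitrocefin (800 uM stock) to start; A480 q20 s × 4 min; Activity was normalised to no-enzyme and no-compound control wells.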
Sm TGR inh – S. mansoni TGR enzyme inhibition | Q962Y6 | Potency, µM (top dose mostly 114 µM), without a hit: top-dose activity change, negative = inhibition, hits mostly inhibitors | actives 3% (n = 360,000) | AID 485364 | purified TGR, DTNB reduction, TNB absorbance 405 nm; note: nearly all actives have a fitted effect of over 60% in size
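First, TGR (20 nM dispensed) and NADPH were mixed with compound. Second, a 15 min room-temperature incubation followed. Third, further NADPH and then DTNB were added to start the reaction. Finally, TNB absorbance was monitored kinetically.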
AmpC inh no detg – inhibitors of E. coli AmpC beta-lactamase without detergent; P00811; AmpC nitrocefin hydrolysis, absorbance 480 nm, 0.0001% Triton; Potency, µM (top dose mostly 57.1 µM), without a hit: top-dose activity change, negative = inhibition, actives largely listed as inhibitors; actives 0.52% (n = 330,000);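 note: plate controls were no compound for no effect and no enzyme for full effect; nearly all actives have a fitted effect of over 20% in size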
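20 mM phosphate pH 7.0 + 0.01% (detergent screen) or 0.0001% Triton X-100; 5.3 nM AmpC reagent; cpd preinc 15 min RT; nitrocefin (800 uM stock) to start; A480 q20 s × 4 min; Activity was normalised to no-enzyme and no-compound control wells.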
FBPA Giardia inh – inhibitors of Giardia lamblia fructose-1,6-bisphosphate aldolase; A8B2U2; purified Giardia FBPA; Potency, µM (top dose mostly 59.6 µM), for inactives: top-dose activity, negative = inhibition, most hits filed as inhibitors; actives 0.71% (n = 290,000); AID 2451; note: nearly all actives have a fitted effect of over 55% in size
Target sequence (A8B2U2 whole entry, looked up): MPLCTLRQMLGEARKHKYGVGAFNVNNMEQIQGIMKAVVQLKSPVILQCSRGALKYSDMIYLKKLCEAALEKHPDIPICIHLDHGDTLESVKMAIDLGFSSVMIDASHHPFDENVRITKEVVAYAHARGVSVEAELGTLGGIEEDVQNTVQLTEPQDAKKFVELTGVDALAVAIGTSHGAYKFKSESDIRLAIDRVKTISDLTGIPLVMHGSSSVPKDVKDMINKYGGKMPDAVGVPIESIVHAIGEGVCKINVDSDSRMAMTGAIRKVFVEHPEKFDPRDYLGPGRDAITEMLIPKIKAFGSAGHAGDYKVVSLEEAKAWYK
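Giardia FBPA (40 nM reagent) was preincubated 10 min at RT with compound (up to 57.5 uM final), then substrate plus GAPDH/TPI/NAD/arsenate coupling system with diaphorase/resazurin was added; resorufin fluorescence (525/598 nm) was read after 20 min.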
Numbers without * were called inactive; ? = inconclusive; . = no result shown; [ ] = remark or other dose. Unless noted, calls come from the whole dose curve; as a rule, active = well fitted curve in the direction sought with a large enough effect; inconclusive = small, poorly fitted or top-dose-only effect, or another doubt; inactive = no such curve, though single readings can be large; an effect the other way counts as inactive or inconclusive. Unless noted, % is set by controls: 0 for no effect and ±100 for the full control effect; potency is the fitted concentration of half-maximal effect.

SMILES	RE007 growth inh	AmpC detergent	Sm TGR inh	AmpC inh no detg	FBPA Giardia inh
C[C@@H](OC(=O)N(C)Cc1ccccc1)[C@H]1O[C@]2(C)CCCC[C@H]1O2	-6%	5%	3%	17%	.
C[C@@H]1CN([C@H](C)CO)C(=O)c2cc(NS(=O)(=O)c3cccs3)ccc2O[C@H]1CN(C)Cc1ccccc1	-5%	.	.	81%	.
O=C(NNS(=O)(=O)c1cccc(Cl)c1)c1cc(-c2ccc(F)cc2)nc2ccccc12	2%	-9%	1%	13µM*	11%
CC(NC(=O)c1nn(C)c(=O)c2ccccc12)c1ccc(F)cc1 (stereo not given)	-4%	-2%	-9%	-16%	-1%
O=C1CC(c2ccccc2)Oc2ccc(Cl)cc21 (stereo not given)	-17%	.	.	.	.
CCOC(=O)c1sc(N2C(=O)c3oc4cc(C)c(C)cc4c(=O)c3C2c2ccc(C)cc2)nc1C (stereo not given)	.	6%	20%	.	.
CCOC(=O)C1=C(CS(=O)(=O)c2ccccc2)NC(=O)NC1c1ccc(OC)c(OC)c1 (stereo not given)	16%	1%	5%	-5%	0%
COc1cc(NS(=O)(=O)c2ccc(N/C=C\C(=O)c3ccc(OC)c(OC)c3)cc2)nc(OC)n1	-2%	2%	-24%	0%	3%
Clc1ccc(N2CCN(Cc3ccc(Br)o3)CC2)cc1	-26%	-17%	2%	-4%	?
CCC1(c2ccccc2)CN(C)C1=O (stereo not given)	-2%	.	.	.	.
Cc1ccc(N2C(=O)CC(Sc3nc(-c4ccccc4)c4cc(Cl)ccc4n3)C2=O)c(C)c1 (stereo not given)	4%	?	-5%	-1%	-1%
COCCN1C=C2C(=O)C(C)(OC(=O)C3CCCC3)C(=O)C(c3ccccc3)=C2C=C1CCCC(=O)OC (stereo not given)	-10%	-7%	14µM*	32%	?
COCCN(C(=S)Nc1cc(C)cc(C)c1)C(C)c1cccs1 (stereo not given)	-12%	2%	-2%	-22%	-3%
O=C(N/N=C/c1ccc2c(c1)OCO2)C(O)c1ccccc1 (stereo not given)	1%	-10%	2%	-15%	2%
O=C(CSc1nnnn1Cc1ccccc1)NCC(=O)c1ccccc1	2%	-8%	50µM*	-2%	1%
COc1ccc(C(=O)Nc2ccc(-c3ccc(C)o3)cc2)cc1S(=O)(=O)N1CCOCC1	-20%	6%	50µM*	53%	0%
CC(=O)Nc1ccc(NC(=O)CSc2ccc(-c3ccco3)nn2)cc1	18%	4%	8.9µM*	-28%	-4%
COc1ccccc1CNC(=O)COC(=O)C1CCN(S(=O)(=O)c2c(Cl)cccc2Cl)CC1	-10%	.	.	.	.
O=C(/C=C/c1ccc([N+](=O)[O-])cc1)NCc1ccccn1	4%	5%	2%	-23%	-1%
O=[N+]([O-])c1c(Nc2ccccc2O)cc(Cl)c2nonc12	-23%	-17%	0.63µM*	32µM*	-7%
Cn1c(SCc2ccccc2)nnc1-c1c[nH]c2ccccc12	-7%	?	0%	25µM*	5%
CCOc1ccc(Cc2n[nH]c(=S)n2N)cc1	14%	1%	6%	-11%	?
O=C(COC(=O)c1nn(-c2ccccc2)c(=O)c2ccccc12)NC1CCS(=O)(=O)C1 (stereo not given)	-14%	-3%	5%	12%	8%
CN(C)C(=O)c1cccc(-c2cnc3c(NC=O)cc(-c4cccc(F)c4)cn23)c1	1%	.	.	.	.
OCC1(Cc2ccccc2)CCCN(Cc2ccc(-c3ccco3)cc2)C1 (stereo not given)	-18%	-1%	35µM*	14%	1%
SMILES	RE007 growth inh	AmpC detergent	Sm TGR inh	AmpC inh no detg	FBPA Giardia inh
O=C(Cn1ncc(Cl)c(Cl)c1=O)NC1CCS(=O)(=O)C1 (stereo not given)	14%	?	6.3µM*	-10%	-2%
CC(=O)c1ccc(NC(=O)CSc2ccc(-c3ccco3)nn2)cc1	1%	1%	22µM*	-18%	.
O=C1C=C(N2CCCCC2)c2ccccc2C1=O	-3%	.	.	.	.
CSc1ccc(C2N=C(c3ccccc3)NO2)cc1 (stereo not given)	9%	0%	?	?	-18%
CCCn1c(CCC(=O)O)ccc1-c1ccccc1	-6%	?	-30%	-27%	15%
O=C(CCSc1ccc(Cl)cc1)c1ccco1	-14%	1%	1µM*	-14%	-3%
CC(=O)N1CCN(c2ccc(NC(=S)NC(=O)c3ccc(C)c([N+](=O)[O-])c3)cc2)CC1	-1%	-1%	11µM*	99%	0%
COCCn1c(SCC(=O)Nc2cccc(OC)c2)nnc1-c1ccc(Cl)cc1	-2%	-20%	4%	28%	-1%
Cc1c(CCOC(=O)c2ccc(N3CCOCC3)c([N+](=O)[O-])c2)sc[n+]1CC#N	73%	2%	0.89µM*	15%	-11%
OCCCn1c(-c2ccccc2)nc(=S)c2c1CCCC2	11%	-6%	?	-14%	?
Cn1cnc([N+](=O)[O-])c1Sc1nc2ccccc2[nH]1	2%	6%	1.4µM*	-2%	-12%
CN1CC[C@@]2(C)c3cc(O)ccc3N(C)C12 (stereo not given in full)	.	.	.	.	2.8µM*
CN(C(=O)CCl)C1CCCc2ccccc21 (stereo not given)	29%	-7%	11µM*	-19%	-8%
Cc1ccc2ccc(S(=O)(=O)NCc3ccco3)cc2c1	-2%	3%	13µM*	-37%	-2%
Cc1ccccc1CS(=O)(=O)c1ncc(Cl)c(C(=O)Nc2nnc(C(C)C)s2)n1	.	10%	20µM*	.	.
O=C(NCCO)C(=O)Nc1cc2c3c(c1)CC(=O)N3CCC2	2%	2%	4%	33%	12%
COc1ccccc1C1Nc2cccc3cccc(c23)N1	7.1µM*	-10%	?	-27%	?
Cc1ccc(C)c(CN2C(=O)c3ccccc3S(=O)(=O)c3ccc(C(=O)OCC4CCCO4)cc32)c1 (stereo not given)	.	0%	2%	.	.
S=C(NCc1ccc(Cl)cc1)Nc1ccncc1	3%	0%	35µM*	-39%	.
CC(=O)Nc1ccc2c(c1)CC1(C(=O)N(C)C(=O)N(C)C1=O)C1CCCN21 (stereo not given)	-7%	-1%	45µM*	24%	?
Cc1ccc(C(CC(=O)N2CCOCC2)c2ccco2)cc1 (stereo not given)	39%	-17%	28µM*	43%	3%
CCOC(=O)CSCC(=O)Nc1ccc(S(=O)(=O)N2CCCCC2)cc1	14%	?	6%	-19%	2%
Cc1ccc(-c2nc(CS(=O)(=O)CC(=O)NC(C)CCc3ccccc3)c(C)o2)cc1 (stereo not given)	.	8%	-22%	.	.
O=C(CNc1ccc(C(F)(F)F)cc1[N+](=O)[O-])OCC(=O)c1ccccc1	?	0%	2%	-9%	-2%

Compound activity (PubChem BioAssay)
